Laboratory results taken from PubChem BioAssay (NCI).
This is part of a sample that, as a whole, favours compounds with a hit. Of some 83,000 tested, about 20% had one in any assay.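 Method: cells in 96-well plates; compound added at one concentration; 48 h incubation; percent growth measured; values under 10 scored active.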 A number with no mark means an inactive call. The source made the active and inactive calls.

test system: NCI-H23 lung; assay: NCI-60 one-dose screen, 48 h (100 = growth as untreated, 0 = no growth, -100 = all killed); settings: 10 µM unless noted

Row | Structure (SMILES) | growth [%]
1 | COc1c(O[C@@H]2OC(CO)[C@H](O)[C@H](O)C2O)cc2oc3cc(O)c(CC=C(C)C)c(O)c3c(=O)c2c1CC=C(C)C (stereo partly drawn) | 93.5
2 | COc1cccc(-c2cc(-c3ccc(Nc4nc(Nc5ccc(Cl)cc5)nc(Nc5ccc(Cl)cc5)n4)cc3)nc(N)c2C#N)c1 | 37.9
3 | O=C(NCCN1CCOCC1)c1cncnc1Nc1ccc2c(ccn2Cc2ccccn2)c1 | 102

test system: NCI-H226 lung; assay: as above; settings: 10 µM unless noted

Row | Structure (SMILES) | growth
4 | Clc1nc(N2CCC[N+]3(CC2)CC[N+]2(CCCNCC2)CC3)nc(N2CCC[N+]3(CC2)CC[N+]2(CCCNCC2)CC3)n1 (stereo not drawn) | 68.4%
5 | O=C(Nc1ccccc1CNc1nc(Nc2ccc(OCCN3CCCC3)cc2)ncc1Cl)NC1CCCCC1 | 97%
6 | Cc1nc2c(c(-c3ccccc3)n1)Cc1c(ccc3ccccc13)O2 | 82.2%
7 | COC(CCP(=O)(c1ccccc1)c1ccccc1)(C(=O)c1ccccc1)c1ccccc1 (stereo not drawn) | 85.7%
8 | Nc1ncc(-c2ccc3ncnc(N4CCc5cc(F)c(Cl)cc54)c3c2)cc1C=O | 37.2%
9 | CC(C)(C)n1cc(-c2ccnc(NCCNS(=O)(=O)c3ccc(C(F)(F)F)cc3)c2)c(-c2ccccc2)n1 | 89.4%
10 | Clc1ccc(C2=Nn3c(nnc3-c3cc(Cl)cc(Cl)c3Cl)SC2)cc1 | 75.3%
11 | O=C(NC1CCCCCC1)c1ccc2c(=O)n3c(nc2c1)CCCCC3 | 106%
12 | C=C1C(=O)O[C@H]2[C@H]1CC/C(CNC(=O)/C=C/c1cc(OC)c(OC)c(OC)c1)=C\CC[C@@]1(C)O[C@@H]21 | -61.8% (active)
13 | Cc1c(CC(=O)Nc2ccccc2)nnn1-c1ccccc1 | 109%
14 | CCn1c2ccccc2c2cc(C(O)c3cccc4ncccc34)ccc21 (stereo not drawn) | 23.7%
15 | CSc1nc(CC(C)C)c(C#N)c(=O)n1C | 60.3%
16 | Oc1c(Cl)cc(Cl)c2ccc(CN3CCNCC3)nc12 | 61.6%
17 | CO[C@H]1CC(c2ccc[nH]2)=N[C@]12O[C@@H](C)C[C@@H]1CCCCCCCc3ccc([nH]3)[C@H]12 | 29.3%
18 | Nc1c(C(=O)c2ccc(Cl)cc2)sc(Nc2ccccc2)c1-c1nc2ccccc2s1 | 49.9%
19 | Cn1nc(-c2ccc(Cl)cc2)nc2c(=O)n(C)c(=O)nc1-2 | -51.4% (active)
20 | Cc1ccc(C2=Nc3c(N)nc(N)nc3NC(c3cccc(Nc4ccnc5cc(C(F)(F)F)ccc45)c3)C2)cc1 (stereo not drawn) | 80.7%
21 | COC(=O)[C@H](C)NC(=O)c1ccc(NC(=O)c2[nH]c(C)c(Cl)c2Cl)c(OCCN)c1 | 112%
22 | CC(C)=CC(=O)C1C(=O)c2ccccc2C1=O | 97.9%
23 | C=CCn1c(SCC(=O)Nc2ccc(C(=O)/C=C/c3ccc(Cl)cc3)cc2)nnc1-c1ccc(Cl)c(Cl)c1 | 85.7%

Row | Structure (SMILES) | growth
24 | CC(C)n1cc(C2=C(c3cccc4ccccc34)C(=O)NC2=O)c2cc(Br)ccc21 | 37.8%
25 | CC1(C)C2=C(C(=O)N1Cc1ccccc1)C(c1ccco1)N(C(=O)C1CCC1)CCN2 (stereo not drawn) | 116%
26 | COc1cc(OC)cc(C(=O)Nc2cnc(Nc3ccc(N4CCOCC4)nc3)nc2Oc2ccc(C(F)(F)F)cc2)c1 | 39.9%
27 | C=C(c1ccc(C(=O)O)c(F)c1)c1cc2c(cc1C)C(C)(C)C=CC2(C)C | 65.5%
28 | O=C1c2c(c3c4cc(F)ccc4oc3c3[nH]c4ccccc4c23)C(=O)N1O | 59.3%
29 | CCCN1C(=O)N(CCC)C2C1NC(=S)N2/N=C/C=C/c1ccccc1OC (stereo not drawn) | 55.4%
30 | O=C(Nc1ccccc1)Nc1ccccc1CNc1nc(Nc2ccc(OCCN3CCCC3)cc2)ncc1Cl | 89.4%
31 | O=C1NC(=O)C(=Cc2cc(-c3ccc(Cl)cc3)n(-c3ccccc3)n2)C(=O)N1 | 82.5%
32 | COc1ccc(-c2nc3cc(C(=O)NC4CCCCC4)ccc3n2C2CCCCC2)cc1 | 115%
33 | O=c1ccc2c(ccc3ncccc32)o1 | 104%
34 | CC/C(=C(/c1ccc(Cl)cc1)c1ccc(OCCN(CC)CC)cc1)c1ccc(OC)cc1 | 80.5%
35 | COc1ccc(N2C(=O)/C(=C/C(Cl)=C/c3ccc([N+](=O)[O-])cc3)SC2=S)cc1 | -31% (active)
36 | CCOC(=O)CC1CSC(N/N=C(/C)c2cccc(C(F)(F)F)c2)=N1 (stereo not drawn) | 99.6%
37 | CSc1nc(N)c2c(n1)NC(c1ccccc1)C1CCc3ccccc3C1=N2 (stereo not drawn) | 77.6%
38 | COc1cc2cc(Oc3ccc(NC(=O)Nc4ccc(F)c(C(F)(F)F)c4)cc3)c(C)nc2cc1OCCN1CCCCC1 | 81.1%
39 | O=C(Nc1ncc(Cc2ccccc2)s1)c1cc(-c2ccccc2)nc2ccccc12 | 89.3%
40 | CN1CCN(Cc2ccc(NC(=O)c3cncc(C#Cc4cnc(N)c5ncccc45)c3)cc2Cl)CC1 | 56.5%
41 | COc1c(O[C@@H]2OC(CO)[C@H](O)[C@H](O)C2O)cc2oc3cc(O)c(CC=C(C)C)c(O)c3c(=O)c2c1CC=C(C)C (stereo partly drawn) | 86.6%
42 | COc1cccc(-c2cc(-c3ccc(Nc4nc(Nc5ccc(Cl)cc5)nc(Nc5ccc(Cl)cc5)n4)cc3)nc(N)c2C#N)c1 | 10.5%
43 | O=C(NCCN1CCOCC1)c1cncnc1Nc1ccc2c(ccn2Cc2ccccn2)c1 | 95.2%
